# According to PubChem BioAssay (Tox21):
# Unmarked numbers belong to inactive results. Active and inactive are the calls of the source. Calls follow the shape of the dose curve; as a rule, active = well fitted curve in the direction sought with a large enough effect in the repeat runs; inconclusive = weak or mixed curves; inactive = flat fitted curve, though single readings scatter.
# Assay: qHTS assay to test for compound auto fluorescence at 590 nm (red) in HEK293 cells (AID 720679)
# Details: red autofluorescence 540/590 nm; series mostly up to 91.3 µM; fluorescence, % of fluorescent control: at the top concentration
# From the text: National Center for Advancing Translational Sciences [NCATS]
# NIH Chemical Genomics Center [NCGC]
# U.S. Environmental Protection Agency [EPA]
# National Institutes of Environmental Health Sciences [NIEHS]
# National Toxicology Program [NTP]
# U.S. Food and Drug Administration [FDA]
# Compound auto fluorescence often interferes with screening of the compound library against various biological targets and signaling pathways. Some of these compounds may have fluorophoric properties. Such properties may interfere with the assay outputs resulting in false positives and/or negatives. To decrease such complications and ensure the compound activities are relevant in terms of biological response, the Tox21 10K compound library was screened for auto fluorescence.
# From the fluorophores used as reporter signals in our screening assays, the auto fluorescence equivalencies of compounds against three fluorophores have been evaluated: Triamterene, Fluorescein and Rose Bengal sodium for blue, green and red fluorescence, respectively. The fluorescence intensities were measured using Excitation/Emission wavelengths at 405/460nm, 485/535nm and 540/590nm for blue, green and red labels, respectively. This assay includes the red fluorescence data.
# Tox21 Assay Protocol Summary:
# 2,000 HEK293 cells in 5 uL of culture medium containing 10% dialyzed FBS per well were dispensed into black wall/clear bottom 1536-well plates using a Multidrop Combi Dispenser (Thermo Scientific). The assay plates were incubated for 4-5 hr at 37C to allow cell attachment to the well bottom, followed by the transfer of 23 nL compound or DMSO vehicle by a pintool work station (Kalypsys, San Diego, CA). After the assay plates were incubated overnight at 37C and 5% CO2, fluorescence intensities in the assay plates were measured by an Envision (PerkinElmer, Shelton, CT) plate reader using three labels for measuring blue, green and red fluorescence at […] 460, 535 and 590nm respectively.
# % is scaled to controls: 0 for no effect and ±100 for the full control effect.
SMILES,"fluorescence, % of fluorescent control",outcome
CCCCOC(C)=O,0.183% [at 95.7 µM],–
CCC(C)(C#N)N=NC(C)(C#N)CC (stereo not given),0.0516%,–
CC(C)(O)C(Cl)(Cl)Cl,0.0112% [at 46 µM],–
CN(C)CCN(C)C,-0.527%,–
N#CN,–,inactive
CCCCCCC(=O)CCCCCC/C=C/C[C@@H](O)[C@H](O)[C@@](N)(CO)C(=O)O,–,inactive
S=C=S,–,inactive
CCOC(=O)CCl,0.0366%,–
C[N+]1(C)CCCCC1,0.0689%,–
N=C(N)[Se],-0.216%,–
COC(=O)c1ccc(CBr)cc1,-0.282% [at 95.7 µM],–
Clc1cc2c(cc1Cl)Oc1cc(Cl)c(Cl)cc1O2,0.175% [at 0.37 µM],–
O=C(Cl)CCl,-0.102%,–
C=CCCC#N,-0.281%,–
C/C(=N\NC(=O)Nc1cc(F)cc(F)c1)c1ncccc1C(=O)O,0.126%,–
CCOC(=O)NC(C)(C)Cc1ccc(Cl)cc1,-0.353% [at 46 µM],–
CC(=O)OCC1=C(C(=O)O)N2C(=O)[C@@H](N)[C@H]2SC1,0.0847% [at 18.6 µM],–
CCOc1cc(OP(=S)(OC)OC)nc(CC)n1,-0.656%,–
ClC(Cl)(Cl)Cl,–,inactive
CC(Cc1ccccc1)NCCn1cnc2c1c(=O)n(C)c(=O)n2C (stereo not given),-0.497%,–

SMILES,"fluorescence, % of fluorescent control",outcome
C[C@H](N)C(=O)c1ccccc1,–,inactive
CCOP(=S)(OCC)Oc1ccc(Cl)cc1Cl,-0.374%,–
O=P(O)(O)c1ccccc1,-0.372%,–
C=CCN1CC[C@]23CCCC[C@H]2[C@H]1Cc1ccc(O)cc13,0.0357% [at 46 µM],–
NC(=O)OCCCc1ccccc1,0.209% [at 46 µM],–
C[C@H]1CCCC(=O)CCC/C=C/c2cc(O)cc(O)c2C(=O)O1,–,inactive
c1cncc([C@@H]2CCCCN2)c1,-0.125%,–
Cc1ccc2c(c1)C1CN(C)CCC1N2 (stereo not given),-0.0684% [at 46 µM],–
CCCN1CCC[C@@H]2Cc3[nH]ncc3C[C@H]21,0.124% [at 46 µM],–
O=C(Cl)C(Cl)(Cl)Cl,0.256%,–
CC(C)(C)C(=O)Cl,-0.0627% [at 95.7 µM],–
CNC(=O)NC(O)C(Cl)(Cl)Cl (stereo not given),0.0988% [at 46 µM],–
CCNc1nc(NCC)nc(SC)n1,-0.142%,–
Cc1ccc(Cl)c(O)c1,-0.636% [at 46 µM],–
C[C@@H](N)[C@@H](O)c1ccccc1,-0.083% [at 18.6 µM],–
O=[N+]([O-])CCO,0.125% [at 95.7 µM],–
N[C@@H]1C[C@H]1c1ccccc1,-0.187% [at 46 µM],–
CC#Cc1cc(C)nc(Nc2ccccc2)n1,-0.379%,–
CC(C)(C)C(=O)C(Cl)Cl,0.166%,–
C=C(Cl)CSC(=S)N(CC)CC,0.529% [at 95.7 µM],–
